# Results from PubChem BioAssay (NCI).
# Compounds without any hit were thinned out: in the full panel of roughly 83,000, 20% have a hit.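 Values shown are percent growth following 48 h exposure of cells in 96-well plates to a single concentration of compound; below 10 was considered active.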 A number with no mark means an inactive call. Active and inactive are the calls of the source.
# System: MOLT-4 leukemia
# Experiment: NCI-60 one-dose screen, 48 h (100 = growth as untreated, 0 = no growth, -100 = all killed)
# Conditions: 10 µM
# Procedure: Growth inhibition of the MOLT-4 human tumor cell line is measured as a screen for anti-cancer activity. Cells are grown in 96 well plates and exposed to the test compound for 48 hours. Compounds are tested at a single concentration, which is 10^-5 M for most compounds. The reported endpoint is percent growth (GI% or GIPRCNT), where numbers from 0 - 100% represent growth inhibition, and numbers from -100% - 0 represent cell death. For example, a value of 40 represents 60% growth inhibition. A value of 0 means no net growth occurred over the course of the experiment. A value of -40 indicates 40% of cells at the beginning of the experiment died by the end of the experiment. A value of -100 means all cells are dead at the end of the experiment.
# NCI-60 Human Tumor Cell Lines Screen was performed using the standard one-dose NCI protocol, which is described in more detail at https://dtp.cancer.gov/discovery_development/nci-60/default.htm.
# Compounds with GIPRCNT values below 10 were considered active. Activity score was based on GIPRCNT using the following formula: […]
# Score is 0 for GIPRCNT values of 100 or above, 50 for GIPRCNT values of 0, and 100 for GIPRCNT values of -100.
row,SMILES,growth
1,O=C(Nc1ccc(OS(=O)(=O)c2ccccc2)cc1)C1CCCCC1,74%
2,O=C1CCn2c1c(O)c1ccccc1c2=O,106%
3,CCOc1ccccc1/C=N\N=C\c1ccccc1O,72.5%
4,C=CCN(CC=C)C(=O)[C@H](CC)[C@@H]1CC[C@@H](C)[C@@H]([C@H](C)[C@@H](O)[C@@H](C)C(=O)[C@H](CC)C2O[C@]3(C=C[C@@H](O)[C@]4(CC[C@@](C)([C@H]5CC[C@](O)(CC)[C@H](C)O5)O4)O3)[C@H](C)C[C@@H]2C)O1 (stereo not given in full),19.4%
5,c1ccc(/C(=N\Nc2ccc3ccccc3n2)c2ccccn2)cc1,-21.8% (active)
6,CCOC(=O)C(C)(c1ccccc1)c1ccccc1,109%
7,CC(C)(C)c1ccc(S(=O)(=O)N[C@H]2CC[C@H]3[C@@H]4CCc5cc(O)ccc5[C@H]4CC[C@]23C)cc1,16.8%
8,Cc1cc(C)nc(NS(=O)(=O)c2ccc(Nc3nc4nc(NCc5ccccc5)nc(-c5ccc(O)cc5)c4c(=O)[nH]3)cc2)n1,-1.75% (active)
9,CC(=O)N[C@H](C(=O)N[C@@H](CCCNC(=N)N)C(=O)N[C@@H](CCCCN)C(=O)N[C@@H](CCCNC(=N)N)C(=O)NC(C(=O)N[C@@H](CC(C)C)C(=O)N[C@@H](CCCNC(=N)N)C(=O)N[C@@]1(C)CCC/C=C\CCC[C@@](C)(C(=O)N[C@@H](CCCNC(=N)N)C(=O)N[C@@H](CCC(=O)O)C(=O)N[C@@H](CC(C)C)C(=O)N[C@H](C(=O)N[C@@H](CCC(=O)O)C(N)=O)C(C)C)NC(=O)[C@H](CCC(N)=O)NC(=O)[C@H](CC(C)C)NC(=O)[C@H](CC(C)C)NC1=O)[C@@H](C)O)C(C)C (stereo not given in full),32.7%
10,O=C(CC(CC(=O)c1ccccc1)c1ccccc1O)c1ccccc1,105%
11,COc1cc(-c2nn(-c3cccc(NC(=O)NCCNC(=O)c4ccccc4)c3)cc2-c2ccncc2)ccc1Cl,4.74% (active)
12,CCOC(=O)/C(=C(\C)N)C1CC(=O)NC1=O (stereo not given),104%
13,Cc1cc(Cl)ccc1Nc1nc(C(F)(F)F)ccc1C(=O)N/N=C/c1cccc(O)c1,3.63% (active)
14,C1CN(CC2CCC(CN3CCOCC3)O2)CCO1 (stereo not given),68.2%
15,COc1ccc(/C=C2/SC(=S)NC2=O)c(OC)c1OC,90.1%
16,O=C(CCC(C(=O)c1ccccc1)c1ccccc1)c1ccccc1 (stereo not given),46.2%
17,CNC(=O)c1cc(Oc2ccc3c(c2)sc2nc(-c4ccc(N)cc4)cn23)ccn1,15%
18,O=C(Nc1cc([N+](=O)[O-])c2[nH]c(=O)c3ccccc3c2c1)C(F)(F)F,55.2%
19,CCCC1(CN2c3ccccc3Sc3ccc(Cl)cc32)CCN(CC)C1 (stereo not given),-27.9% (active)
20,C[C@@H](O)[C@H]1C(=O)N2C(C(=O)O)=C(SC3CN[C@H](C(=O)N(C)C)C3)[C@H](C)[C@H]12 (stereo not given in full),116%

row,SMILES,growth
1,COc1cc(-c2nn(-c3cccc(NC(=O)NCCNC(=O)c4cccc(C(F)(F)F)c4)c3)cc2-c2ccncc2)ccc1Cl,27.3%
2,Cc1ccc(NCCNCC(C)(C)O)c2c(=O)c3ccc(Cl)cc3sc12,-30.7% (active)
3,CC(C)CCN(CCC(C)C)CC(=O)Nc1ccc(S(=O)(=O)c2ccc(NC(=O)CN(CCC(C)C)CCC(C)C)cc2)cc1,2.75% (active)
4,COc1cc(/C=C/c2cc(/C=C/c3ccc(O)c(OC)c3)[nH]c(=O)n2)ccc1O,36.3%
5,Nc1nc(-c2ccc(Cl)cc2)cc(-c2cc3ccccc3oc2=O)n1,93.8%
6,COc1ccc2c(c1)OC(N)=C(C#N)C2c1cc(OC)c(OC)c(OC)c1 (stereo not given),7.89% (active)
7,CCN(CC)CCOC(=O)c1cc(OCc2ccccc2)c(OCc2ccccc2)c(OCc2ccccc2)c1,8.5% (active)
8,C[C@]12CC[C@@H]3c4ccc(O)cc4CC[C@H]3[C@@H]1CC[C@@H]2NS(=O)(=O)c1ccc(C(F)(F)F)cc1,11.7%
9,C=CCN(CC=C)C(=O)[C@H](CC)[C@@H]1CC[C@@H](C)[C@@H]([C@H](C)[C@@H](O)[C@@H](C)C(=O)[C@H](CC)C2O[C@]3(C=CC(=O)[C@]4(CC[C@@](C)([C@H]5CC[C@](O)(CC)[C@H](C)O5)O4)O3)[C@H](C)C[C@@H]2C)O1 (stereo not given in full),28.8%
10,CC(=O)[C@H]1CC[C@]2(C)[C@@H]1CC[C@@H]1[C@@]3(C)CC(CCC#N)(CCC#N)C(=O)C(C)(C)[C@@H]3CC[C@]12C,96.3%
11,COc1ccc(-c2onc(N)c2-c2cc(OC)c3c(c2)OCO3)cc1,13.7%
12,CC(=O)OC/C=C(/C)C[P+](c1ccccc1)(c1ccccc1)c1ccccc1,78.2%
13,COc1ccc2c(c1)CC=C1[C@@H]2CC[C@]2(C)C(=O)/C(=N/O)C[C@@H]12,63.3%
14,C(=N\Nc1ncnc2sc3c(c12)CCNC3)/c1cccc2ccccc12,48.1%
15,Cc1c2c[n+](C(C)C)ccc2c(C)c2c1[nH]c1ccccc12,14.8%
16,CN1CCc2c(sc3nc4n(-c5ccc(Cl)cc5)c(=O)[nH]n4c(=O)c23)C1,99.1%
17,CCN(CC)CCOc1cccc2c1C(=O)c1ccccc1C2=O,96.4%
18,COc1cc(-c2csc(NC(=O)Nc3ccc(Cl)c(C(F)(F)F)c3)n2)cc(OC)c1OC,2.65% (active)
19,CC(=O)OC1C=CC(OC(C)=O)O1 (stereo not given),90%
20,COc1ccc(C2=Cn3c(CCC(=O)c4nc5ccccc5[nH]4)nnc3SC2)cc1,43.2%
